Assay outcomes from PubChem.
An excerpt weighted towards active compounds, which were near 2.2% of everything screened.
HDAC3 inh – blocks human histone deacetylase 3; inhibition, % at 8.3 µM; recombinant HDAC3, fluorogenic peptide/trypsin coupled, fluorescence; AID 2718; O15379; 320,000 compounds, 0.15% hits; in the data active means inhibition above about 26%, passing the limit was not always enough; inconclusive means no clear call, values can overlap the other calls
PvdQ acylase – P. aeruginosa PvdQ acylase inhibition; inhibition, % at 10 µM; purified PvdQ acylase, fluorescence plate reader; 340,000 compounds, 0.063% hits; in the data active means inhibition above about 30%, passing the limit was not always enough; inconclusive means no clear call, values can overlap the other calls;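 further: 0% = vehicle neutral wells and 100% = reference inhibitor wells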
PHOSPHO1 inh – blocks human PHOSPHO1 phosphatase activity; Q8TCT1; 290,000 compounds, 1.1% hits; recombinant PHOSPHO1, absorbance phosphatase assay; inhibition, % at 13.3 µM; AID 1565; in the data active means inhibition above about 60%
Target sequence (Q8TCT1 whole entry, looked up): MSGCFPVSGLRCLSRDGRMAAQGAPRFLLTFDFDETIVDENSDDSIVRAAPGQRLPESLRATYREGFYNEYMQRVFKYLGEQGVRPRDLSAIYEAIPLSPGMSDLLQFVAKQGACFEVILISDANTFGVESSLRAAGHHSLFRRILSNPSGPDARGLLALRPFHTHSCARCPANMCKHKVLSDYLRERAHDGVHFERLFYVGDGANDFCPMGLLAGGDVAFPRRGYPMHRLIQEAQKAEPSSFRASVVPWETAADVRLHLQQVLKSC
JMJD2C inh – human JMJD2C demethylase inhibition. 330,000 compounds, 0.069% hits. AID 2099. inhibition, % at 2.35 µM. GST-JMJD2C(1-420) H3K9me3 demethylation, DELFIA europium. Q9H3R0;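 active means more than half of a compound's replicate wells show inhibition beyond 50%, single wells judged on their own value; inconclusive means some, but no more than half, of replicates pass 50% inhibition; inactive means no replicate passes 50% inhibition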;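 further: signal counts dimethyl H3K9 product captured on neutravidin plate; 0% = median of DMSO wells and 100% = 0.3 times that DMSO median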
Target sequence (Q9H3R0 1-420 limits assumed): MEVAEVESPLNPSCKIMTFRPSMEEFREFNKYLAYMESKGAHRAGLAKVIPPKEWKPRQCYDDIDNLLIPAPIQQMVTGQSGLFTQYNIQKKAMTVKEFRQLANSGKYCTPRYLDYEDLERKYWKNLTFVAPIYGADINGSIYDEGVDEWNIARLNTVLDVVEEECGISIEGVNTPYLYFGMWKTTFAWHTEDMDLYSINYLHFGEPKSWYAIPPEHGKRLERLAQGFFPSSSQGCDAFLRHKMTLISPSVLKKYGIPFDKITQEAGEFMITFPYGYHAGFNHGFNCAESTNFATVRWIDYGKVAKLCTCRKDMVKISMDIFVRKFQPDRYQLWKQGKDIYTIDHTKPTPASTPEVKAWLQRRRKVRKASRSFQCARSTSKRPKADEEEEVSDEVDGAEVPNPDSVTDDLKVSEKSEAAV
pCIP destab – lowers stability of the mouse p/CIP coactivator protein; decrease of EGFP signal, % at 10 µM; 290,000 compounds, 0.01% hits; F442A p/CIP-EGFP cells, EGFP fluorescence, 16 h;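 active means EGFP signal decrease of at least 30% at 10 µM or well 3 SD below plate mean, unless failing retest; inactive means the rest, including hits failing retest or dose response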
Mot1-301 SUMO – blocks SUMOylation pathway, rescuing yeast Mot1-301 growth; S. cerevisiae Mot1-301 growth rescue, ATP luminescence, 38.5C; percent above DMSO median, 100 means doubled; growth rescue, % at 18.8 µM; 320,000 compounds, 1% hits; AID 2716;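 active means every valid replicate shows activation above 250% relative to neutral control wells; inactive means the rest, any valid replicate at or below 250%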;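 further: OY570 slx delta 5 strain wells were the positive control but not used for scaling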
Yeast Mot1 SUMO – yeast SUMO pathway inhibition in dose response | S. cerevisiae Mot1-301 galactose growth, ATP luminescence, 24 h; -100 = growth of slx-deleted rescue strain | 2,300 tested, under 10 active | growth activity, percent, % at 42 µM | shares compounds with Mot1-301 SUMO;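 active means Signal drops as the depositor expects, and the fitted half-maximal dose is no more than ten times the top valid tested dose; inconclusive means Poor fit, or a flat curve whose signal drops by 30% to 70%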;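 further: more negative values mean stronger growth rescue toward the control strain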
Active calls of the source: *; i = inactive; u = inconclusive; x = no result given; + = active, no number; [ ] = remark or other dose.

SMILES | HDAC3 inh | PvdQ acylase | PHOSPHO1 inh | JMJD2C inh | pCIP destab | Mot1-301 SUMO | Yeast Mot1 SUMO
COc1cccc(C2CC(c3cccc(NS(C)(=O)=O)c3)=NN2C(=O)c2ccccc2)c1OC (stereo not drawn) | 0 | -3 | 7 | 6 | -8 | 387* | 0
O=C(O)CCc1ccc(-c2cccs2)n1NC(=O)c1cccs1 | 0 | -13 | 42 | -2 | 0 | + | 0
Cc1ccc(N2CN(CCc3ccccc3)CNC2=S)cc1 | -6 | -3 | 24 | 10 | -2 | 419* | 1
O=C(NCCc1ccc(C(F)(F)F)cc1)C1CCC(=O)N(CCCc2ccccc2)C1 (stereo not drawn) | 6 | -11 | 12 | -9 | -1 | 5 | x
COC(=O)CCC(=O)OC1(C)C(=O)C=C2C=C(C3CC3)N(Cc3ccc(OC)cc3)C=C2C1=O (stereo not drawn) | 5 | 16 | 9 | 5 | -5 | 4 | x
COC(=O)c1ccncc1C(=O)Nc1ccc(Oc2ncc(C(F)(F)F)cc2Cl)cc1 | -2 | -5 | x | -3 | -9 | 369* | -1
COc1ccc(N(C(=O)c2cnccn2)C(C(=O)NC2CCCCC2)c2ccccc2)cc1 (stereo not drawn) | -15 | 7 | 32 | -8 | -1 | 18 | x
COc1ccc(C(=O)NCCSc2ccc(C)cc2)cc1 | 0 | -7 | -5 | 2 | 4 | 470* | 0
O=C(NNC1=C(C(=O)C(F)(F)F)CCC1)c1ccccc1O | 21 | 3 | 20 | -10 | 0 | -22 | x
NNC(=O)c1oc2nc(-c3ccccc3)cc(-c3ccccc3)c2c1N | -5 | -14 | 1 | 0 | -20 | 477* | 0
CC1C/C(=N\NC(=O)c2ccc([N+](=O)[O-])cc2)CC(C)(C)C1 (stereo not drawn) | 0 | 0 | 35 | 4 | -9 | -3 | x
COc1ccc2c(c1)c(CC(=O)OCC(N)=O)c(C)n2C(=O)c1ccc(Cl)cc1 | 12 | -12 | 30 | 6 | -4 | 674* | 0
CCOc1ccc(CNC(=O)CCS(=O)(=O)Cc2cccc(Cl)c2)cc1OC | -1 | -6 | 18 | -3 | -7 | -3 | x
O=C1CC(N(CCc2ccccc2)C(=S)Nc2ccccc2)C(=O)N1c1ccccc1 (stereo not drawn) | 14 | -8 | 0 | -2 | -17 | -16 | x
CCOC(=O)C1(Cc2ccccc2Cl)CCN(C(=O)c2cnccn2)CC1 | 1 | -12 | 50 | 5 | -11 | -11 | x
COc1ccc(OCC(O)CN2C(=O)NC(C)(C)C2=O)cc1 (stereo not drawn) | 3 | -17 | 14 | -1 | 6 | + | 2
CCOC(=O)N1CCN(Cc2nc(N)nc(Nc3ccc(C)cc3C)n2)CC1 | -2 | -16 | 15 | x | 6 | x | x
Cc1ccc(NC(=S)NC(NC(=O)c2ccccc2C)C(Cl)(Cl)Cl)c(C)c1 (stereo not drawn) | 4 | -13 | 12 | -6 | -11 | 627* | 0
Cc1ccc(CNC(=O)CS(=O)Cc2nc(-c3ccccc3F)oc2C)cc1 (stereo not drawn) | 1 | -17 | 44 | -11 | -1 | 3 | x
COc1ccc(N2CCN(C3CCCN(Cc4ccc(F)c(F)c4)C3)CC2)cc1 (stereo not drawn) | 4 | -14 | x | -7 | -2 | 13 | x
CN1C(=O)c2cccc3c(S(N)(=O)=O)ccc1c23 | -8 | -15 | 50 | -3 | -2 | 1 | x
CCn1c(SCC(=O)OC)nnc1-c1ccncc1 | -4 | -12 | 3 | 0 | -2 | 825* | 0
Cc1cc2c(cc1C)CSC(c1ccc3ccccc3c1O)SC2 | -3 | -8 | -24 | 5 | -17 | -11 | x
O=C(NNC(=O)C1CCC1)c1cccc(Cl)c1 | -9 | -7 | x | -4 | x | 1 | x
CC(C)CSc1oc(-c2ccco2)nc1S(=O)(=O)c1ccccc1 | 7 | -5 | 12 | -1 | -6 | -24 | x
SMILES | HDAC3 inh | PvdQ acylase | PHOSPHO1 inh | JMJD2C inh | pCIP destab | Mot1-301 SUMO | Yeast Mot1 SUMO
Cc1ccc(S(=O)(=O)NCCS(=O)(=O)N2CCN(c3ccc(F)cc3)CC2)cc1 | -1 | 1 | x | -31 | x | 543* | 2
CCOC(=O)N1CCN(S(=O)(=O)c2ccc(Br)s2)CC1 | 2 | -8 | -8 | -2 | -4 | 365* | 0
CC(NC(=O)C1CCCN(S(=O)(=O)N2CCOCC2)C1)c1ccccc1 (stereo not drawn) | 7 | -9 | 12 | 19 | 22 | 368* | 0
COCCn1c(-c2cccc([N+](=O)[O-])c2)nc2c1c(=O)[nH]c(=O)n2Cc1ccccc1 | -5 | -11 | 4 | 0 | -13 | 10 | x
COC(=O)c1cc2c(s1)-c1ccc(OC)cc1CC2 | -247 | -14 | 8 | 1 | -2 | 477* | -1
Clc1ccc(CONc2ncnc3nonc23)c(Cl)c1 | 9 | 4 | -3 | 7 | 2 | + | -2
CN(C)CCOC(=O)CCc1ccccc1 | 4 | 2 | 25 | -5 | -8 | 560* | 0
CC1=CS(=O)(=O)CC1Sc1nc(C)n[nH]1 (stereo not drawn) | -8 | 7 | 24 | -6 | -1 | 15 | x
CCC(C(=O)Nc1ccncc1)c1ccccc1 (stereo not drawn) | 1 | -7 | 22 | -2 | -6 | -8 | x
C=CCn1c(-c2cccn(Cc3ccccc3)c2=O)n[nH]c1=S | -9 | -3 | -67 | -2 | -7 | -23 | x
Clc1ccc(CNCc2cccs2)cc1Cl | 4 | 10 | -11 | 1 | -8 | 363* | 1
CCOc1cc(-c2ccccc2)nc(N)n1 | -1 | -11 | 13 | 5 | 5 | 460* | 0
CCc1ccc2[nH]c(C)c(CN3CCCCCC3)c(=O)c2c1 | 15 | 3 | 33 | 11 | 3 | -26 | x
C=CCNC(=O)Cc1c(OC)ccc2cc(Br)ccc12 | -3 | 1 | 39 | 5 | 6 | -30 | x
CCc1nnc(NC(=O)c2cc(-c3ccncc3)nc3ccccc23)s1 | x | -8 | 45 | -4 | 1 | 3 | x
CCc1ccc(S(=O)(=O)NCc2cccnc2)cc1 | 3 | -1 | x | -7 | -2 | 571* | -1
CC(C)(C)NC(=O)NC(=O)CN1CCN(S(=O)(=O)c2ccc3c(c2)OCCO3)CC1 | x | -3 | 39 | -4 | 2 | 988* | -1[21 µM]
Cc1cc(C)nc(SCC(=O)Nc2cc(C)on2)n1 | 7 | -8 | -8 | 4 | 0 | 17 | x
Cc1cccc(N2C(=O)CSC2c2cccnc2)c1 (stereo not drawn) | 5 | 2 | 4 | -5 | 11 | 686* | 0
